These results are taken from the supplement of paper PMC13380429.

Assay [1] concerns Vero E6 infected with SARS-CoV-2. Nature of the assay: morphology score (similarity to uninfected cells); higher = more like uninfected cells. Conditions: 24 h.
Assay [2] shares this test system. Nature of the assay: SARS-CoV-2 infection rate relative to infected DMSO; higher = more infection, active = 60 or less. Conditions: 24 h.

In assay [1], `CCN(CC)C(=O)c1ccc(C2=CC3(CCNCC3)Oc3cccc(O)c32)cc1` (10 µM) registered a morphology score of 0.006. The SARS-CoV-2 infection rate in assay [2] is 122% (inactive).

Compound `COc1ccccc1CN[C@H]1CCCN[C@H]1c1ccccc1` (10 µM) came in with a morphology score in assay [1] of 0.24. For the same compound, the SARS-CoV-2 infection rate in assay [2] is 86% (inactive).

`Cc1c(N)cccc1Cn1ccc(OCCc2cccs2)cc1=O` (10 µM) yielded a morphology score in assay [1] of 0.0738. In assay [2], the SARS-CoV-2 infection rate is 102% (inactive).

In the case of `FC(F)(F)c1cccc(-c2noc(-c3cc(-c4ccccc4)c(C(F)(F)F)s3)n2)c1` (10 µM), the morphology score in assay [1] is -0.0447. For the same compound, in assay [2], the SARS-CoV-2 infection rate was 114% (inactive).

Take `CC(C(=O)O)c1ccc(CC2CCCC2=O)cc1` (centres undefined) [loxoprofen] (10 µM): the morphology score in assay [1] was -0.0253. Besides, the SARS-CoV-2 infection rate in assay [2] was 108% (inactive).

Turning to `Fc1ccc(Cl)cc1-c1nc(Nc2ccncc2)c2nccnc2n1` (10 µM), the morphology score in assay [1] was 0.0882. Also, the SARS-CoV-2 infection rate in assay [2] was 101% (inactive).

Compound `CC(C)(C)c1ccc(O)cc1` [4-tert-butylphenol] (10 µM) gave a morphology score in assay [1] of 0.0892. In assay [2], the SARS-CoV-2 infection rate was 110% (inactive).

As to `Cc1ccsc1C(=CCCN1CCC[C@@H](C(=O)O)C1)c1sccc1C` [tiagabine] (10 µM), in assay [1], the morphology score worked out at 0.0772. The SARS-CoV-2 infection rate in assay [2] is 109% (inactive).

`COc1ccc2nc(NC(=O)Nc3ccccc3)sc2c1` [frentizole] (10 µM) registered a morphology score in assay [1] of -0.0784. For the same compound, the SARS-CoV-2 infection rate in assay [2] was 114% (inactive).

`COc1ccc2cc3[n+](cc2c1OC)CCc1cc2c(cc1-3)OCO2` [berberine] (10 µM) showed a morphology score in assay [1] of 0.0605. Further, in assay [2], the SARS-CoV-2 infection rate is 98% (inactive).

With `COc1ccc(NC(=O)c2ccc(-c3ccc(-c4noc(C)n4)cc3C)cc2)cc1N1CCN(C)CC1` (0.833333 µM), in assay [1], the morphology score turned out to be 0.0674. For the same compound, in assay [2], the SARS-CoV-2 infection rate is 102% (inactive).

Turning to `COCCc1ccc(OCC(O)CNC(C)C)cc1` (centres undefined) [metoprolol] (10 µM), in assay [1], the morphology score is 0.0844. In assay [2], the SARS-CoV-2 infection rate was 101% (inactive).

Regarding `CCCCCNCC(N)=O` [milacemide] (10 µM), the morphology score in assay [1] came to 0.0276. Besides, the SARS-CoV-2 infection rate in assay [2] is 99% (inactive).

On to `N#C/C(=C1/SCC(c2ccccc2Cl)S1)n1ccnc1` (centres undefined) [lanoconazole] (10 µM), for which, in assay [1], the morphology score is 0.0956. Also, the SARS-CoV-2 infection rate in assay [2] was 99.5% (inactive).

As for `O=C(O)c1ccccc1-c1ccc(C(F)(F)F)cc1` [xenalipin] (10 µM), the morphology score in assay [1] stood at 0.0335. For the same compound, the SARS-CoV-2 infection rate in assay [2] was 102% (inactive).

Regarding `CC(C)Nc1cc(-c2c[nH]c(C(=O)N[C@H](CO)c3cccc(Cl)c3)c2)c(Cl)cn1` (0.833333 µM), in assay [1], the morphology score was -0.017. The SARS-CoV-2 infection rate in assay [2] is 109% (inactive).

As for `COC(=O)C(Cc1ccc(OCCn2c(=O)sc3cc(C(=O)c4ccccc4)ccc32)cc1)C(=O)OC` (10 µM), the morphology score in assay [1] worked out at 0.318. Also, in assay [2], the SARS-CoV-2 infection rate was 88.5% (inactive).

Compound `Cc1nc2ccccc2n1Cc1ccc(Cl)cc1` [chlormidazole] (10 µM) registered a morphology score in assay [1] of -0.099. The SARS-CoV-2 infection rate in assay [2] is 118% (inactive).

In assay [1], `C[C@@H]1C[C@@H]([C@H](O)CC2CC(=O)NC(=O)C2)C(=O)[C@@H](C)C1` [cycloheximide] (10 µM) returned a morphology score of 0.392. In addition, the SARS-CoV-2 infection rate in assay [2] was 69% (inactive).

As to `CN[C@@H](C)[C@H](O)c1ccccc1` [ephedrine] (10 µM), the morphology score in assay [1] is -0.038. Besides, the SARS-CoV-2 infection rate in assay [2] was 106% (inactive).

The compound `N=C(Nc1ccccc1)Nc1ccccc1` [diphenylguanidine] (10 µM) gave a morphology score in assay [1] of 0.216. For the same compound, in assay [2], the SARS-CoV-2 infection rate is 98% (inactive).

Turning to `CC1CCc2cc(F)cc3c(=O)c(C(=O)O)cn1c23` (centres undefined) [flumequine] (10 µM), in assay [1], the morphology score was -0.154. In assay [2], the SARS-CoV-2 infection rate is 116% (inactive).

In turn, `CCN(CC)CCOc1ccc2c(c1)C(=O)c1cc(OCCN(CC)CC)ccc1-2` [tilorone] (0.833333 µM) showed a morphology score in assay [1] of 0.187. Also, the SARS-CoV-2 infection rate in assay [2] was 105% (inactive).

As for `COc1ccc2[nH]cc(CCNC(C)=O)c2c1` [melatonin] (10 µM), the morphology score in assay [1] was 0.0444. The SARS-CoV-2 infection rate in assay [2] was 105% (inactive).

`CCCN(CCc1cccs1)[C@H]1CCc2c(O)cccc2C1` [rotigotine] (10 µM): the morphology score in assay [1] is -0.0144. Besides, in assay [2], the SARS-CoV-2 infection rate is 96.5% (inactive).

In assay [1], `COc1ccc(-c2sc(NC(=O)C(C)(C)C)nc2C)cc1S(=O)(=O)Nc1ccc(O)cc1` [PI4KIII-beta-inhibitor-1] (10 µM) had a morphology score of 0.325. Further, the SARS-CoV-2 infection rate in assay [2] was 66% (inactive).

For the compound `Cc1ccc(/C=C2/C(=O)C3(C)CCC2C3(C)C)cc1` (centres undefined) [3-(4-methylbenzylidene)camphor] (10 µM), in assay [1], the morphology score was -0.0397. In assay [2], the SARS-CoV-2 infection rate is 114% (inactive).
